# High-throughput results deposited in PubChem BioAssay by several laboratories.
# The list is not random: actives were taken first. Their share in the collection is about 1.5%.
# PLK1 inh: blocks human PLK1 kinase activity; P53350; 97,000 tested, 0.53% active; recombinant PLK1 kinase, TR-FRET peptide phosphorylation; inhibition, % at 10 µM;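 active = inhibition of 50% or more in the single-concentration screen; inactive = inhibition below 50%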;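 also: 0% = DMSO max control and 100% = H-89 dihydrochloride min control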
# Plk1 PBD FP: Plk1 (human) PBD binding inhibition | P53350 | Plk1 PBD phosphopeptide binding, fluorescence polarization | inhibition, %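 (tested at about 20 µM)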 | 97,000 tested, 0.13% active | AID 693; in the data active = inhibition above about 34%, passing the limit was not always enough
# EphB4 ephrin blk: blocks human EphB4 binding to ephrin-B2; 97,000 tested, 0.15% active; inhibition, % at 7 µM; AID 720; EphB4 LBD / TNYL-RAW-Alexa532 peptide, fluorescence polarization;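 active = inhibition above the screen-wide mean inhibition plus 3 SD, cut at about 15% in these data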;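 also: 0% = DMSO wells and 100% = excess unlabeled TNYL-RAW peptide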
# FAK blocker: blocks human focal adhesion kinase activity; Q05397; biochemical FAK kinase activity assay; inhibition, %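 (tested at 7 µM)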; 97,000 tested, 0.84% active; AID 727;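 also: 0% = DMSO and 100% = reference compound high control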
# Smad3 FoxH1 inh: inhibitors of human Smad3 transcription factor binding; 88,000 tested, 0.29% active; inhibition, % at 25 µM; TR-FRET Smad3/Dy647-FoxH1 peptide binding, europium anti-His;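 active = compounds that reduce the energy-transfer binding signal between the protein and its labelled peptide by more than half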;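 also: 0% = Smad3 plus labelled peptide maximal FRET and 100% = peptide-only background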
# Target sequence (P84022 whole entry, looked up): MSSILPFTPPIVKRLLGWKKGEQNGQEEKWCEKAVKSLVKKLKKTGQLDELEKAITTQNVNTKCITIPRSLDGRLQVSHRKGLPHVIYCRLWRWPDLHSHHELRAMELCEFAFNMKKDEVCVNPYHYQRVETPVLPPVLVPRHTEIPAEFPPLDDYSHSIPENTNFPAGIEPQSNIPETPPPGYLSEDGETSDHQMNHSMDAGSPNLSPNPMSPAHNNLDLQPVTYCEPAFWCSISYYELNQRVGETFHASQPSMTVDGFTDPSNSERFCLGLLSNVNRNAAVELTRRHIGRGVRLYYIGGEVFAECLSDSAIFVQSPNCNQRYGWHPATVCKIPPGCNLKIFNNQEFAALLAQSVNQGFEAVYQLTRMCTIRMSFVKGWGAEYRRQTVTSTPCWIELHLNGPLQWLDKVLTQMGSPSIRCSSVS
# FAK inh confirm: FAK (human) inhibition confirmed. shares compounds with FAK blocker. FAK kinase biochemical inhibition assay. inhibition, % at 7 µM. 750 tested, 28% active. AID 794
# Starred values were filed as active, the others as inactive; i = inactive; · = not tested or not shown. Rule as the data show it, unless noted: active = inhibition above about 19%; inactive = the rest.
SMILES,PLK1 inh,Plk1 PBD FP,EphB4 ephrin blk,FAK blocker,Smad3 FoxH1 inh,FAK inh confirm
Cc1cc(NCCCN)nc(-c2ccccc2O)n1,-9.4,-9.2,-3.6,20.8*,20.8,12.1
Cc1cccc2[nH]c3c(N4CCC5(CC4)OCCO5)ncnc3c12,-10.1,-14.5,12.2,6.2,·,·
N#Cc1ccccc1/C=N/Nc1nc(-c2ccccc2)c2cc(Cl)ccc2n1,-11.4,-4.0,5.3,50.1*,·,34.2*
COc1ccc(C2CC(=O)c3cnc(NC(=O)c4cccc(OC)c4)nc3C2)cc1 (centres undefined),-14.7,19.3,-5.0,-1.6,0.6,·
O=C1CC(SC(=NCc2ccc3c(c2)OCO3)Nc2ccccc2)C(=O)N1 (centres undefined),8.4,-6.6,-3.7,-5.7,4.2,·
CCOC(=O)c1c(NC(=O)CSc2nnc(CNc3ccc(Cl)cc3)o2)sc(C)c1C,-10.2,-6.3,0.0,-1.6,0.8,·
Cc1ccc(-c2nc(N)c3c(-c4ccc(C)cc4)nn(C(C)(C)C)c3n2)cc1,-15.9,1.7,14.4,9.4,·,·
Cc1c(-c2ccc(Cl)cc2)oc(=O)c2c(N)n(-c3ccccc3)nc12,-28.7,26.7,3.5,24.1*,·,13.9
CCc1nc(SCC(=O)NNC(=O)C(C)C)c2ccccc2n1,-9.3,18.1,-4.7,41.8*,·,18.8
CCc1nc(SCC(=O)NNC(=O)C2CCCCC2)c2ccccc2n1,-8.5,1.7,-3.8,35.5*,·,20.2*
O=C(CNC(=O)c1ccco1)OCC(=O)c1ccc2c(c1)CCCC2,-18.8,-33.4,-14.6,26.9*,·,-2.8
CC1=C(n2nnc3ccccc32)C(c2ccccc2)C(C#N)=C(N)O1 (centres undefined),-11.1,-23.2,-1.4,0.9,13.2,·
CC(C)(C)c1csc(SCC(=O)Nc2ccc(Cl)cn2)n1,0.9,-15.2,-0.1,2.7,15.7,·
O=C(OCC(=O)N(C1CCCCC1)C1CCCCC1)c1ccco1,-8.6,-18.2,-2.5,3.0,2.3,·
CC(=O)c1ccc(NCC(=O)N2CCN(c3ccccc3)CC2)cc1,-19.6,-16.9,3.9,19.8*,6.0,19.2*
Cc1nnc(NCc2ccncc2)c2ccccc12,-17.8,7.5,-4.1,22.9*,4.5,6.7
COc1cccc(CNC(=O)C2CCN(S(=O)(=O)c3ccccc3)CC2)c1,-9.4,3.7,-10.0,-0.3,4.8,·
COc1cc(S(=O)(=O)NCCCN2CCOCC2)ccc1Cl,-3.6,3.2,-3.8,-0.9,10.3,·
C=C(C)CN(CC)C(=O)COc1ccc(S(=O)(=O)Nc2ccc(OC)cc2)cc1,-16.1,12.6,0.1,29.8*,·,-0.1
O=C1C(NS(=O)(=O)c2cccs2)=C(N2CCN(c3cccc(C(F)(F)F)c3)CC2)C(=O)c2ccccc21,-4.8,-20.7,1.6,0.9,6.2,·
CCOC(=O)C(C(=O)NCc1ccc(F)cc1)c1ncc(C(F)(F)F)cc1Cl (centres undefined),-6.5,8.0,-2.6,0.7,·,·
CN=C1S/C(=C\c2cc(C)n(-c3ccccc3F)c2C)C(=O)N1C,-2.6,-4.3,-5.5,20.9*,·,4.8
CN1C(=O)/C(=C/c2ccccc2OCc2ccccc2F)NC1=S,-1.8,-8.0,8.3,21.1*,·,3.1
CC(C)(C)n1nc(-c2ccc(Cl)cc2)c2c(N)ncnc21,16.5,-7.2,-4.6,26.4*,·,11.9
Cc1ccc(-n2nc3ccc(NC(=O)c4ccc5c(c4)OCO5)cc3n2)cc1,-4.3,-0.1,2.6,25.4*,10.7,15.2
SMILES,PLK1 inh,Plk1 PBD FP,EphB4 ephrin blk,FAK blocker,Smad3 FoxH1 inh,FAK inh confirm
Cc1ccc(C)c(NS(=O)(=O)c2c(C)ccc3nsnc23)c1,2.1,5.6,-1.6,3.6,-9.6,·
CCCCC(=O)Nc1ccc(C(=O)N2CCN(C)CC2)cc1,4.8,-5.0,1.4,0.9,-8.2,·
CCNc1nnc(-c2ccc(C)cc2)o1,2.7,14.7,-1.6,-2.7,-0.1,·
O[C@@H](COc1ccc(Cl)cc1Cl)CN1CCCC1,·,·,·,·,-2.5,·
Cc1ccc2nsnc2c1S(=O)(=O)Nc1cccc2nsnc12,-12.4,28.2,1.7,71.0*,-6.0,47.7*
c1ccc(CNc2ncnc3sc4c(c23)CCC4)nc1,-9.8,-20.8,6.5,19.6*,-7.2,2.6
Cc1ccc2[nH]c(=O)c(CN(CCN3CCOCC3)C(=O)Nc3ccccc3F)cc2c1,-10.0,-9.6,4.3,0.5,7.1,·
CCCc1nc2n[nH]c(N)c2c2c1CCCC2,45.0,0.1,1.5,21.4*,3.1,9.7
CC(C)(C)n1nc(-c2ccc(F)cc2)c2c(N)ncnc21,3.6,-15.4,8.7,32.0*,·,8.2
CC(C)CN(C(=O)COC(=O)c1cc2c(s1)CCC2)C1CCS(=O)(=O)C1 (centres undefined),-0.9,-19.4,7.0,30.1*,5.7,8.6
CCN1CCN(C(=S)c2ccc(Cl)c(Cl)c2)CC1,2.5,-12.6,-0.7,1.1,4.9,·
CCc1ccc2nc(SCC(=O)N(CC)CC)c(C#N)cc2c1,-9.5,25.3,-1.1,40.7*,4.6,27.1*
CCCSc1nc(C)c(-c2csc(C(C#N)=C3CCCC3)n2)cc1C#N,-10.4,21.0,4.1,28.4*,-4.1,1.6
CCN(CC)C(=O)CN1CCC(n2c(C)nc3cc(C(F)(F)F)ccc32)CC1,-5.9,-19.9,-0.8,1.7,6.7,·
COc1cccc(C2N(c3cccc(Cl)c3)C(=O)C3CCCN32)c1OC (centres undefined),-4.4,-7.3,-6.0,-4.0,-3.1,·
CCOC(=O)c1c(C)[nH]c(C(=O)COC(=O)c2[nH]c(C)c(C(C)=O)c2C)c1C,-3.5,3.5,-0.8,0.3,·,·
COc1ccccc1/C=C1\NC(=S)N(CC2CCCO2)C1=O (centres undefined),-9.7,11.6,8.7,-3.5,·,·
Cc1cc([N+](=O)[O-])c2[nH]c(C(=O)N/N=C/c3ccccc3C(=O)O)c(-c3ccccc3)c2c1,-6.5,6.2,2.0,29.3*,·,-5.0
O=C(Nc1cccc2c1[nH]c1ccccc12)C(F)(F)F,-7.4,-16.3,-4.0,1.9,6.6,·
N#Cc1cnn2c1nc(N1CCOCC1)c1ccccc12,-11.3,17.4,4.7,50.7*,·,26.0*
CCOc1ccc2[nH]c(=O)c(CN(Cc3nnnn3Cc3ccco3)C3CCCCC3)cc2c1,-0.4,-16.4,6.3,38.6*,-4.2,0.0
O=C1c2ccccc2C(Nc2cccc(C(F)(F)F)c2)N1Cc1ccco1 (centres undefined),-4.6,1.1,3.4,19.8*,-6.6,6.8
Cc1c(C(=O)NCc2cccnc2)oc2ccc(S(=O)(=O)N3CCC4(CC3)OCCO4)cc12,-24.3,10.7,-0.2,-0.5,-7.8,·
O=C(CC1Sc2ccccc2NC1=O)OC(C(=O)NCCc1ccccc1)c1cccnc1 (centres undefined),-4.3,i,-4.9,33.4*,11.5,2.2
O=C(c1ccco1)[C@@H]1[C@@H]2C(=O)N(c3ccc(Br)cc3)C(=O)[C@@H]2C2c3ccccc3C=CN21 (some centres undefined),1.6,-15.2,-1.8,19.2*,10.0,4.2
CCOC(=O)/C=c1\s/c(=C\c2c(OCC)ccc3ccccc23)c(=O)n1CC(=O)NCC1CCCO1 (centres undefined),-10.9,-2.5,3.8,1.3,-3.1,·
